Data published in PMC4336329 (PLoS ONE, 2015).
The whole screen tested about 310,000 compounds, of which about 14,000 (4.5%) showed an effect of 50% or more. Effects have a minus sign here. Shown is part of a subset that was picked to be rich in strong results.

What follows are compounds tested against human ether-à-go-go-related gene (hERG) potassium channel (human, UniProt Q12809) (assay: primary screen, population patch clamp on CHO cells stably expressing hERG; higher = less effect of the substance).
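Further: peak tail current of the secondary pulse compared with the same well before compound.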

Sequence of human ether-à-go-go-related gene (hERG) potassium channel (Q12809 whole entry, looked up): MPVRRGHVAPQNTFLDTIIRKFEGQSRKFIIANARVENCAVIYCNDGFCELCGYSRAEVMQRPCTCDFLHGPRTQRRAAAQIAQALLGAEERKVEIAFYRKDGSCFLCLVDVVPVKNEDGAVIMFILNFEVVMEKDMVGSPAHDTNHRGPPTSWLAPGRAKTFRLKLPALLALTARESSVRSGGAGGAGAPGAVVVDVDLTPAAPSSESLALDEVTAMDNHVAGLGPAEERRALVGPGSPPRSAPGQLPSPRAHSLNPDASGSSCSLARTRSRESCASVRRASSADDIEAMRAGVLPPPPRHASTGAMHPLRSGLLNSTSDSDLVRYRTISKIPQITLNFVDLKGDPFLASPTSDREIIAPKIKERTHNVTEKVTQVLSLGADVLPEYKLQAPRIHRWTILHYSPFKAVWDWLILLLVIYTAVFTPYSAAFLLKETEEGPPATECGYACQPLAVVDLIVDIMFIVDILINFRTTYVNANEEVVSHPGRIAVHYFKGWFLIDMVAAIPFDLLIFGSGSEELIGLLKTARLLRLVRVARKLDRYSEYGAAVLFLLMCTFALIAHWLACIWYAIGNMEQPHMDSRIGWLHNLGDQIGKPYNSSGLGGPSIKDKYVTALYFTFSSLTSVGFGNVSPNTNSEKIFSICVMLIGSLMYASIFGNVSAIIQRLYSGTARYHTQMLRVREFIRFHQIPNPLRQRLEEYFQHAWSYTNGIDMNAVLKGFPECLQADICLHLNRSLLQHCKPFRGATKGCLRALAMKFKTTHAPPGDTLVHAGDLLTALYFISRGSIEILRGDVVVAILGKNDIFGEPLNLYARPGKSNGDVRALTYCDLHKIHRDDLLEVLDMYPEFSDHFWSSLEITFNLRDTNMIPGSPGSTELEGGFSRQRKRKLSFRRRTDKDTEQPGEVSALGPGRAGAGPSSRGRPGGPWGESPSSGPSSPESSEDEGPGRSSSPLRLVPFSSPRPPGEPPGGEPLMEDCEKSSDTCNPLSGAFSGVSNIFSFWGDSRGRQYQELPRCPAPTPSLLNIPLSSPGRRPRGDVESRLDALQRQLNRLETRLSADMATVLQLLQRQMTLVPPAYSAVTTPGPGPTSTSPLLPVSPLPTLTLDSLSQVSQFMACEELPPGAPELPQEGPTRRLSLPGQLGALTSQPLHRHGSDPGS

| SMILES | hERG current change (%, negative = inhibition) at 10uM |
| --- | --- |
| COc1ccc(C)cc1NC(=O)COCC(=O)O | -8.48% |
| COc1ccc(CCNC(=O)c2cccc(S(=O)(=O)N3CCOCC3)c2)cc1OC | 1.15% |
| CCCCNC(=S)N(C)/N=C/c1ccc(OCC(=O)Nc2ccc(OC)cc2)c(OC)c1 | -4.23% |
| CCc1nc(NCCCn2ccnc2)c2oc3ccccc3c2n1.Cl | -56.1% |
| CC(=O)N1CCN(c2ccc([N+](=O)[O-])c(-n3nc(C)cc3C)c2)CC1 | -51.9% |
| O=C(CCN1CCOCC1)N1CCCC(Nc2ccc(F)cc2)C1 (stereo not drawn) | 13.7% |
| Cc1cc(C)n(CC(C)NC(=O)c2cc(COc3c(F)cccc3F)on2)n1 (stereo not drawn) | 1.49% |
| CN1CCN(CCCNC(=O)Nc2ccc([N+](=O)[O-])cc2)CC1 | -7.46% |
| O=C1NC2(CCCCCC2)C(=O)N1Cc1ccc(Br)cc1 | 4.06% |
| CCN1CCCC1CNS(=O)(=O)c1ccc(F)c(Cl)c1 (stereo not drawn) | 9.12% |
| CC1CCN(C2CC(=O)N(c3ccccc3)C2=O)CC1 (stereo not drawn) | 8.4% |
| CCn1c(SCC(=O)Nc2oc(-c3ccccc3)c(-c3ccccc3)c2C#N)nnc1-c1ccncc1 | -68.2% |
| CN(C)C(=O)[C@@H]1C[C@H]1[C@@H](NC(=O)OCc1ccccc1)c1ccccc1 | -64.2% |
| O=C1CNC(=O)/C1=C/c1ccc(Br)cc1 | 16.7% |
| COc1ccccc1CN(CC(=O)NCc1ccc2c(c1)OCO2)C(=O)c1ccc2c(c1)OCCO2 | -28.4% |
| COCCNC(=O)C(=O)N/N=C(\C)CC(=O)Nc1cccnc1 | 8.89% |
| COc1ccc(NC(=O)c2ccco2)cc1NC(=O)c1cc2ccccc2o1 | 3.33% |
| CCC(=O)N1CCN(c2nc(C)nc3sc(C)c(C)c23)CC1 | -62% |
| Cc1ccc(S(=O)(=O)NCc2c(-c3ccccc3)c3cc(Cl)ccc3[nH]c2=O)cc1 | 7.18% |
| C=CCNc1oc(/C=C/c2ccccc2)nc1C#N | -28% |
| O=C(COc1ccc(Cl)cc1)Nc1ccc(C(=O)NCc2cccnc2)cc1 | -36.8% |
| O=C(c1ccccn1)N1CCCC(N2CCN(c3cccc(C(F)(F)F)c3)CC2)C1 (stereo not drawn) | -28.8% |
| Cc1ccc(S(=O)(=O)N2CCCc3ccccc32)cc1C | 0.165% |
| COc1ccc(CC(=O)N(C)CC(=O)Nc2ccccc2SC)cc1 | 8.56% |

| SMILES | hERG current change (%, negative = inhibition) at 10uM |
| --- | --- |
| CC1=C(C(=O)Nc2ccccn2)C(c2ccc(F)cc2)n2ncnc2N1 (stereo not drawn) | -13.1% |
| CC(C)(Oc1ccc(Cl)cc1)C(=O)NC1CC1 | 1.41% |
| CCOC(=O)C1(Cc2ccccc2C(F)(F)F)CCN(CC(O)CO)CC1 (stereo not drawn) | -3.71% |
| COc1ccccc1C(CNC(=O)c1ccc(-c2ccccc2Cl)o1)N1CCCC1 (stereo not drawn) | -72.2% |
| CCOC(=O)c1c(S(=O)(=O)NCCc2ccco2)c(C)n(C)c1C | -1.25% |
| CCC(=O)N1CCN(C(=O)c2ccccc2)CC1 | 1.82% |
| Fc1ccccc1NC(=S)N(CCN1CCCCCC1)Cc1cccs1 | -53% |
| CN(Cc1nc(-c2cnccn2)no1)Cc1cccc2ccccc12 | -2.31% |
| CCN(CC)c1ccc(S(=O)(=O)N2CCCCC2)cc1NC(=O)C1CCC1 | -15.3% |
| O=C(NCc1ccccc1)C1=C[C@@H](c2coc3ccccc3c2=O)C[C@@H](OCCCCO)O1 | -83.1% |
| Cc1ccccc1-n1c(SC(C)C(N)=O)nnc1-c1cccnc1 (stereo not drawn) | -6.92% |
| Cc1ccccc1Cn1nc(C)c(NC(=O)c2nc3n(n2)C(C(F)F)CC(C)N3)c1C (stereo not drawn) | 0.0862% |
| O=C(NC1CCN(Cc2ccc3ccccc3c2)CC1)c1ccccc1 | -66.3% |
| COc1cc(C(=O)N2CCC(c3nc(-c4cccnc4)no3)CC2)cc(OC)c1OC | -8.08% |
| Cc1ccccc1Nc1nc(N2CCOCC2)nc(N2CCOCC2)n1.Cl | 14% |
| CN1CCN(C(=O)c2ccc3nc(-c4ccccc4)c(-c4ccccc4)nc3c2)CC1 | 6.03% |
| O=C(Nc1ccccn1)N1CCOCC1 | 15.1% |
| CCn1c2ccccc2c2cc(CC(N)=O)ccc21 | 5.3% |
| CCOc1ccc(CN(C)CC(=O)Nc2ccc3c(c2)CCC3)cc1OC | -39% |
| Cc1oc(-c2ccc(Cl)cc2)nc1CN1CCC(C(=O)NCc2cccnc2)CC1 | -65.9% |
| Cc1ccn2cc(-c3cccc(NC(=O)C(C)C)c3)nc2c1 | 3.3% |
| COc1ccc(C2CC(=O)N(CCC[NH+](C)CCc3ccc(OC)c(OC)c3)C2)cc1.O=C([O-])C(=O)[O-] (stereo not drawn) | -74.7% |
| CCCCn1c(N)c(N(CCC(C)C)C(=O)c2cccc(-n3cnnn3)c2)c(=O)[nH]c1=O | -7.92% |
| Cc1ccc(N(C(=O)C2CCC(=O)N2)C2(C(=O)NC3CCCC3)CCCCC2)cc1 (stereo not drawn) | 0.218% |
